Assay results taken from PubChem BioAssay AID1159580 (chemical genetic matrix, 2015).
Hit rate of the full screen: of about 5,500 compounds, about 2,000 (36%) were called active. Roughly 18% stayed inconclusive and do not appear here. No stated cut-off is given here; in the data, active means normalized growth mostly below about 0.91 (no sharp cut-off); inconclusive means no clear call, values can overlap the other calls; inactive means mostly above about 0.92. The list shows a part of the results.

Assay: chemical genetic growth profiling, strain panel (AID 1159580);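 further: tested at 20 µM; growth read once vehicle control cultures reached saturation at 30 °C; 1 = growth at the plate median or of vehicle wells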
Settings: growth OD

Measured: normalized growth

c1ccc(CC2=NCCN2)cc1
inactive: S. cerevisiae deletion strains, locus YJR075W, strain HOC1, stronger effect = lower value 1 | S. cerevisiae deletion strains, locus YKL160W, strain elf1, stronger effect = lower value 1.03 | S. cerevisiae deletion strains, locus YKL190W, strain CNB1, stronger effect = lower value 0.998 | S. cerevisiae deletion strains, locus YKR001C, strain vps1, stronger effect = lower value 0.913 | S. cerevisiae deletion strains, locus YKR026C, strain gcn3, stronger effect = lower value 1.03 | S. cerevisiae deletion strains, locus YKR091W, strain srl3, stronger effect = lower value 1.01 | S. cerevisiae deletion strains, locus YLL001W, strain dnm1, stronger effect = lower value 1.01 | S. cerevisiae deletion strains, locus YLL026W, stronger effect = lower value 1.02 | S. cerevisiae deletion strains, locus YLL041C, strain sdh2, stronger effect = lower value 1.01 | S. cerevisiae deletion strains, locus YLR027C, strain aat2, stronger effect = lower value 1.02 | S. cerevisiae deletion strains, locus YLR039C, strain RIC1, stronger effect = lower value 0.931 | S. cerevisiae deletion strains, locus YLR058C, strain SHM2, stronger effect = lower value 0.984 | S. cerevisiae deletion strains, locus YLR113W, strain HOG1, stronger effect = lower value 0.957 | S. cerevisiae deletion strains, locus YLR221C, strain rsa3, stronger effect = lower value 0.997 | S. cerevisiae deletion strains, locus YLR258W, strain gsy2, stronger effect = lower value 1.01 | S. cerevisiae deletion strains, locus YLR262C, strain YPT6 (second series), stronger effect = lower value 1.03 | S. cerevisiae deletion strains, locus YLR262C, strain YPT6, stronger effect = lower value 0.927 | S. cerevisiae deletion strains, locus YLR268W, strain sec22, stronger effect = lower value 0.905 | S. cerevisiae deletion strains, locus YLR320W, strain mms22, stronger effect = lower value 0.989 | S. cerevisiae deletion strains, locus YLR330W, strain CHS5, stronger effect = lower value 0.97 | S. cerevisiae deletion strains, locus YLR342W, strain FKS1 (second series), stronger effect = lower value 1.01 | S. cerevisiae deletion strains, locus YLR342W, strain FKS1, stronger effect = lower value 1.03 | S. cerevisiae deletion strains, locus YLR357W, strain rsc2, stronger effect = lower value 1.03 | S. cerevisiae deletion strains, locus YLR370C, strain arc18, stronger effect = lower value 1.01 | S. cerevisiae deletion strains, locus YLR371W, strain rom2, stronger effect = lower value 0.909 | S. cerevisiae deletion strains, locus YLR384C, strain iki3, stronger effect = lower value 1.03 | S. cerevisiae deletion strains, locus YLR418C, strain cdc73, stronger effect = lower value 1.01 | S. cerevisiae deletion strains, locus YML016C, strain PPZ1, stronger effect = lower value 1.01 | S. cerevisiae deletion strains, locus YML032C, strain rad52, stronger effect = lower value 0.915 | S. cerevisiae deletion strains, locus YML120C, strain ndi1, stronger effect = lower value 1.01 | S. cerevisiae deletion strains, locus YMR058W, strain fet3, stronger effect = lower value 1.03 | S. cerevisiae deletion strains, locus YMR125W, strain sto1, stronger effect = lower value 1.01 | S. cerevisiae deletion strains, locus YMR129W, stronger effect = lower value 1.02 | S. cerevisiae deletion strains, locus YMR205C, strain PFK2, stronger effect = lower value 1 | S. cerevisiae deletion strains, locus YMR223W, strain ubp8, stronger effect = lower value 0.916 | S. cerevisiae deletion strains, locus YMR231W, strain pep5, stronger effect = lower value 1.01 | S. cerevisiae deletion strains, locus YMR263W, strain SAP30, stronger effect = lower value 0.978 | S. cerevisiae deletion strains, locus YMR307W, strain GAS1, stronger effect = lower value 1.03 | S. cerevisiae deletion strains, locus YNL067W, strain RPL9B, stronger effect = lower value 0.957 | S. cerevisiae deletion strains, locus YNL071W, strain lat1, stronger effect = lower value 1.03 | S. cerevisiae deletion strains, locus YNL128W, strain TEP1, stronger effect = lower value 1.01 | S. cerevisiae deletion strains, locus YNL153C, strain GIM3, stronger effect = lower value 0.987 | S. cerevisiae deletion strains, locus YNL183C, strain NPR1, stronger effect = lower value 0.943 | S. cerevisiae deletion strains, locus YNL209W, strain ssb2, stronger effect = lower value 1.02 | S. cerevisiae deletion strains, locus YNL233W, strain BNI4, stronger effect = lower value 0.98 | S. cerevisiae deletion strains, locus YNL248C, strain rpa49, stronger effect = lower value 1.05 | S. cerevisiae deletion strains, locus YNL322C, strain KRE1 (second series), stronger effect = lower value 1.01 | S. cerevisiae deletion strains, locus YNL322C, strain KRE1, stronger effect = lower value 0.987 | S. cerevisiae deletion strains, locus YNR049C, strain mso1, stronger effect = lower value 0.996 | S. cerevisiae deletion strains, locus YOL006C, strain TOP1, stronger effect = lower value 1.09 | S. cerevisiae deletion strains, locus YOL012C, strain htz1 1.4 | S. cerevisiae deletion strains, locus YOR001W, strain rrp6, stronger effect = lower value 1 | S. cerevisiae deletion strains, locus YOR061W, strain CKA2, stronger effect = lower value 0.986 | S. cerevisiae deletion strains, locus YOR069W, strain VPS5, stronger effect = lower value 0.968 | S. cerevisiae deletion strains, locus YOR070C, strain gyp1, stronger effect = lower value 0.998 | S. cerevisiae deletion strains, locus YOR080W, strain dia2, stronger effect = lower value 1.02 | S. cerevisiae deletion strains, locus YOR083W, strain WHI5, stronger effect = lower value 0.976 | S. cerevisiae deletion strains, locus YOR106W, strain vam3, stronger effect = lower value 1.03 | S. cerevisiae deletion strains, locus YOR136W, strain idh2, stronger effect = lower value 0.937 | S. cerevisiae deletion strains, locus YOR184W, strain ser1, stronger effect = lower value 0.899 | S. cerevisiae deletion strains, locus YOR231W, strain MKK1, stronger effect = lower value 0.976 | S. cerevisiae deletion strains, locus YOR265W, strain rbl2, stronger effect = lower value 0.99 | S. cerevisiae deletion strains, locus YOR270C, strain vph1, stronger effect = lower value 1.11 | S. cerevisiae deletion strains, locus YOR290C, strain snf2, stronger effect = lower value 1 | S. cerevisiae deletion strains, locus YPL051W, strain arl3, stronger effect = lower value 0.989 | S. cerevisiae deletion strains, locus YPL055C, strain LGE1, stronger effect = lower value 0.995 | S. cerevisiae deletion strains, locus YPL078C, strain atp4, stronger effect = lower value 1.04 | S. cerevisiae deletion strains, locus YPL106C, strain sse1, stronger effect = lower value 1.02 | S. cerevisiae deletion strains, locus YPL240C, strain hsp82, stronger effect = lower value 1.02 | S. cerevisiae deletion strains, locus YPL241C, strain CIN2, stronger effect = lower value 0.99 | S. cerevisiae deletion strains, locus YPL256C, strain CLN2, stronger effect = lower value 0.941 | S. cerevisiae deletion strains, strain wtn01, stronger effect = lower value 0.917 | S. cerevisiae strains, strain wild type, stronger effect = lower value 1
active: S. cerevisiae deletion strains, locus YKL009W, strain mrt4, stronger effect = lower value 0.695 | S. cerevisiae deletion strains, locus YKL068W, stronger effect = lower value 0.837 | S. cerevisiae deletion strains, locus YKL085W, strain MDH1 (second series), stronger effect = lower value 0.836 | S. cerevisiae deletion strains, locus YKL085W, strain MDH1, stronger effect = lower value 0.836 | S. cerevisiae deletion strains, locus YLR102C, strain apc9, stronger effect = lower value 0.897 | S. cerevisiae deletion strains, locus YML124C, strain tub3, stronger effect = lower value 0.904 | S. cerevisiae deletion strains, locus YMR078C, strain ctf18, stronger effect = lower value 0.907 | S. cerevisiae deletion strains, locus YNL250W, strain rad50, stronger effect = lower value 0.822 | S. cerevisiae deletion strains, locus YNL271C, strain bni1, stronger effect = lower value 0.837 | S. cerevisiae deletion strains, locus YNL298W, strain CLA4, stronger effect = lower value 0.79 | S. cerevisiae deletion strains, locus YNL307C, strain MCK1, stronger effect = lower value 0.877 | S. cerevisiae deletion strains, locus YNR052C, strain pop2, stronger effect = lower value 0.911 | S. cerevisiae deletion strains, locus YOL147C, strain pex11, stronger effect = lower value 0.915 | S. cerevisiae deletion strains, locus YOR144C, strain elg1, stronger effect = lower value 0.917 | S. cerevisiae deletion strains, locus YOR316C, strain cot1, stronger effect = lower value 0.919 | S. cerevisiae deletion strains, locus YPR119W, strain clb2, stronger effect = lower value 0.896 | S. cerevisiae deletion strains, locus YPR141C, strain kar3, stronger effect = lower value 0.767 | S. cerevisiae deletion strains, locus YPR163C, strain tif3, stronger effect = lower value 0.885 | S. cerevisiae deletion strains, locus YPR167C, strain met16, stronger effect = lower value 0.906
